# GCN5L2 inh = GCN5L2 (KAT2A) acetyltransferase inhibition | AID 504327 | 0.21% of 390,000 active | GCN5L2 HAT assay, ThioGlo1 CoA-SH fluorescence | Potency, µM (highest dose often 58.9 µM), most hits filed as inhibitors
#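 Preincubate 20nM GCN5L2 with compound 15 min, RT → add 50uM ThioGlo1 + 75uM H3(1-25) + 70uM acetyl-CoA → read fluorescence 0 and 20 min. Primary qHTS; fluorescent artifacts likely.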
# TrxR1 inh = blocks rat thioredoxin reductase 1; recombinant rTrxR1, NADPH fluorescence consumption, selenite substrate; Potency, µM (titrated, usually from 114 µM), usual class: inhibitors; 1% of 390,000 active; AID 588453; further: nearly all actives have a fitted effect of over 65% in size
# Target sequence (O89049 whole entry, looked up): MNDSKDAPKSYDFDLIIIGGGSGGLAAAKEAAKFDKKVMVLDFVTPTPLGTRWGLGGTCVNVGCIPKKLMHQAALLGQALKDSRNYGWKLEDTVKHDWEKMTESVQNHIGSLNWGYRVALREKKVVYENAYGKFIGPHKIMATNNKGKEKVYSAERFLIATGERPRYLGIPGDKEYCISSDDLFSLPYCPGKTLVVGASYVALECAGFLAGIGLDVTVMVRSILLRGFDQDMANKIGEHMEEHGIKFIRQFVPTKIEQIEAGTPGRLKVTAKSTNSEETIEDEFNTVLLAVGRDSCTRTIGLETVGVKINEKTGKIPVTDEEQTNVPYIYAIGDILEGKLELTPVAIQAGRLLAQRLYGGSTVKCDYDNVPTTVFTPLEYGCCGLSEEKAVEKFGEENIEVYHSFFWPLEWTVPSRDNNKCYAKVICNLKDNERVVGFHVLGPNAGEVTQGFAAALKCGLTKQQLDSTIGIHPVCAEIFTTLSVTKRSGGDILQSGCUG
#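 Rat TrxR1 (90 nM in the dispensed reagent) was pre-reduced with 400 uM NADPH for 5 min at room temperature, then incubated with compound for 15 min. After 400 uM selenite was added, NADPH fluorescence (Ex 340/Em 450 nm) was followed for 8 min.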
# GLS inhibitor = inhibitors of human glutaminase (GLS); O94925; GLS enzymatic activity, qHTS titration; Potency, µM (titrated, usually from 45.5 µM), usual class: inhibitors; 0.21% of 410,000 active; AID 624170
#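 Two-point fluorescence kinetic (t0, 30 min RT) for hKGA; glutamate detected via glutamate oxidase–HRP–Amplex Red. Substrate: 1 mM L-glutamine solution; buffer 45 mM KH2PO4, pH 8.2.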
# VDR inh = blocks the human vitamin D receptor; VDR-SRC2-3 peptide fluorescence polarization, 2 h; Potency, µM, most hits filed as inhibitors; 0.93% of 400,000 active; AID 504847
#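 Reagent solutions, kept cold and dark, are dispensed first; compounds are then pinned in at 23 nl, plates briefly spun, and incubated 2 h at ambient temperature. Inhibition of VDR–SRC2-3 peptide binding is read by fluorescence polarization.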
# Sfp inh = blocks B. subtilis Sfp PPTase activity | Biochemical Sfp PPTase activity, qHTS | AID 1490 | 3.5% of 310,000 active | Potency, µM, usual class: inhibitors | Q9F4F7;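 further: the enzyme is Sfp with the accession as filed and its product quenches rhodamine fluorescence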
#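 Buffer: 50 mM Hepes-Na pH 7.6, 10 mM MgCl2, 0.01% Nonidet P-40, 0.01% BSA. Enzyme 15 nM, pre-exposed to compound 15 min; substrates then added and fluorescence change tracked over 30 min.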
# TrxR1 substrate = rat thioredoxin reductase 1 substrate activity. AID 588456. 0.01% of 390,000 active. purified TrxR1 substrate turnover, NADPH consumption readout. Potency, µM (highest dose often 114 µM); further: nearly all actives have a fitted effect of over 50% in size
#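 Rat TrxR1, dispensed at 90 nM, was prereduced with 400 uM NADPH (final) for 5 min at ~22 deg C, then incubated with compound 15 min before 400 uM selenite. A first-read NADPH fluorescence drop versus no-compound background flagged substrates.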
# A number is an active result; i = inactive; ? = inconclusive; nt = not tested or not shown; ! = a repeat was not active; [ ] = dose if it differs, or a comment. A selection: hits, their analogues and other compounds. The true share with any hit is near 3.8%. The call rests on the fitted dose curve; in most records, active means well fitted curve in the direction sought with a large enough effect; inconclusive means small, poorly fitted or top-dose-only effect, or another doubt; inactive means no such curve, though single readings can be large; an effect the other way counts as inactive or inconclusive.
SMILES,GCN5L2 inh,TrxR1 inh,GLS inhibitor,VDR inh,Sfp inh,TrxR1 substrate
O=C(O)C1CSC(CCc2ccccc2)N1 (configuration not stated),i,i,i,i,79µM,i
CC1(C)CC(=O)C(C2C3=C(CC(C)(C)CC3=O)Oc3ccccc32)C(=O)C1 (configuration not stated),i,56µM,i,i,i,i
CCOC(=O)N/N=C\C=C\c1ccco1,i,?,i,i,45µM,i
Cc1cccc(N=C2NC(=O)S/C2=C\c2ccco2)c1,i,?,i,i,56.2µM,i
N#C/C(=C\c1cccc(O)c1)C(=O)N1CCCCC1,i,?,i,i,i,i
O=C(O)CCCNc1cc(N2CCC3(CC2)OCCO3)c2noc3c2c1C(=O)c1ccccc1-3,?,nt,nt,nt,i,nt
Cc1cc(Cl)ccc1N1C(=O)CC(NNC(=O)c2cccnc2)C1=O (configuration not stated),i,i,7.08µM,i,i,i
COc1ccc(NC(=O)/C=C/c2ccc(C)o2)cc1S(=O)(=O)N1CCOCC1,i,i,?,i,50µM,i[11.4 µM]
Clc1ccccc1-c1nc(-n2ccnc2)c2ccccc2n1,i,nt,nt,56µM,i,nt
COc1ccc(C2=CC3=C(Br)C(=O)C(C)(OC(=O)c4ccc(Cl)nc4)C(=O)C3=CO2)cc1 (configuration not stated),i,13µM,i,i,i,i
COc1cc(O)c(C(C)=O)c(OC)c1,i,i,i,i,i,i
COc1ccc(NC(=O)c2ccc3ccccc3n2)cc1S(=O)(=O)Nc1ccccc1Cl,i,i,i,i,i,i
COC(=O)CSc1nnc(CSc2nc(C)cc(C)n2)n1Cc1ccco1,i,i,i,i,i,i
COC(=O)c1c(C)nc2ccccc2c1-c1ccccc1,i,i,i,i,i,i
COc1ccccc1/C=C/C(=O)c1ccccc1,i,i[2.29 µM],i,79.4µM,i,i[2.29 µM]
O=C(Cc1ccc(Cl)cc1)Nc1cccc(S(=O)(=O)Nc2ccccc2F)c1,i,i,i,i,i,i
Fc1cccc(Cl)c1CN1CCN(c2nc3ccccc3s2)CC1,i,i,i,i,i,i
C=CC1=C(C)/C(=C/c2[nH]c(Cc3[nH]c(/C=C4\NC(=O)C(C)=C4C=C)c(C)c3CCC(=O)O)c(CCC(=O)O)c2C)NC1=O,i,nt,nt,?,40µM,nt
COCCCNC(=S)NNC(=S)Nc1ccc(OC)cc1,i,i,i,?,50µM,i
O=S(=O)(Nc1nc2ccccc2nc1NCc1ccco1)c1ccccc1,i,i,i,i,i,i
COc1cc(O)c2c(c1)C(=O)c1cc(C)cc(O)c1C2=O,i,nt,nt,22.4µM,i,nt
O=C1C2C3C=CC(CO)(O3)C2C(=O)N1c1ccc(-c2ccccc2)cc1 (configuration not stated),i,nt,nt,nt,5µM,nt
O=C(NCC1CC1)C1(C(F)(F)F)CC(CCc2ccccc2)CCCO1 (configuration not stated),nt,i,i,i,i,i
O=C(CN1CCc2ccccc2C1)c1cccs1,i,i,i,i,56µM,i
c1ccc(-c2c(-c3ccccc3)n(Cc3ccco3)c3ncnc(NCCCn4ccnc4)c23)cc1,i,?,i,i,63.1µM,i
SMILES,GCN5L2 inh,TrxR1 inh,GLS inhibitor,VDR inh,Sfp inh,TrxR1 substrate
COc1ccc(-c2csc(N(CC(C)C)C(=O)c3ccco3)n2)cc1,i,i,i,i,i,i
Cc1ccc(CNC(=O)[C@@H]2C[C@H]2[C@@H](NP(=O)(c2ccccc2)c2ccccc2)c2ccccc2)o1,nt,nt,nt,nt,50µM,nt
CC1(C)CCC(=O)c2ccccc21,nt,i,i,i,nt,i
Cc1oc(-c2ccc(Cl)cc2)nc1CS(=O)CC(=O)NCCc1ccccc1 (configuration not stated),i,i,i,i,nt,i
Cc1cc(NS(=O)(=O)c2ccccc2)cc(Cl)c1O,i,?,i,i,79µM,i
Cc1cc(C)nc(NS(=O)(=O)c2ccc(NCN3C(=O)c4ccccc4C3=O)cc2)n1,nt,nt,i,nt,nt,nt
COCCN(C(=O)CSc1nc2ccc(Cl)cc2[nH]1)c1c(N)n(Cc2ccccc2)c(=O)[nH]c1=O,i,i,i,i,i,i
CSc1cccc(NC(=O)CN(c2cc(C)ccc2C)S(C)(=O)=O)c1,i,i,i,i,i,i
